Compound activity from PubChem BioAssay.
A selection: hits, their analogues and other compounds. The true share with any hit is near 0.41%.
Menin-MLL FL inh: qHTS Assay for Inhibitors Targeting the Menin-MLL Interaction in MLL Related Leukemias: Competition With Fluorescein Labeled MLL-derived Peptide; AID 1766, 2009; Fluorescence polarization, fluorescein-MLL peptide displacement from menin; FP activity change, % at 61.4 µM; 290,000 tested, under 10 active; active means well fitted curve in the direction sought with a large enough effect in the polarisation, not every such curve was filed as active; inconclusive means small, poorly fitted or top-dose-only effect, or effect the other way, or a change in a side signal; inactive means no such curve, though single readings can be large or run the other way; the % refers to the polarisation; further: % of control where 0% means no effect
MLL CXXC-DNA inh: qHTS Fluorescence Polarization Assay for Inhibitors of MLL CXXC domain - DNA interaction; Histone-lysine N-methyltransferase 2A (Homo sapiens), Q03164; MLL-CXXC / FITC-HOXA9 DNA fluorescence polarization; Potency, µM (top dose mostly 115 µM), inactives show at the top dose activity change, negative = inhibition, usual class: inhibitors; actives 0.037% (n = 290,000); active means well fitted inhibition curve with a large enough effect in the polarisation, with a control signal flat, not every such curve was filed as active; inconclusive means small, poorly fitted or top-dose-only effect, or effect the other way, or a change in a side signal; inactive means no such curve, though single readings can be large or run the other way; the % refers to the polarisation; further: potency means the concentration at half of the fitted maximal effect
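Purified MLL-CXXC (added from a 7 uM solution) was preincubated 5 min at ambient with pinned compounds in 50 mM Tris-HCl pH 7.5, 50 mM NaCl, 1 mM DTT, 0.05% BSA. Fluorescein-labeled HOX-A9 DNA (50 nM solution) followed, 30 min, then polarization read.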
Menin-MLL TR inh: qHTS Assay for Inhibitors Targeting the Menin-MLL Interaction in MLL Related Leukemias: Competition With Texas Red Labeled MLL-derived Mutant Peptide; O00255; Menin + Texas Red MLL mutant peptide, fluorescence polarization; Potency, µM (doses to about 61.6 µM), for inactives: at the top dose FP activity change, negative = inhibition, usual class: inhibitors; actives 0.23% (n = 270,000); AID 1768, 2009; active means well fitted inhibition curve with a large enough effect in the polarisation, with a control signal flat, not every such curve was filed as active; inconclusive means small, poorly fitted or top-dose-only effect, or effect the other way, or a change in a side signal; inactive means no such curve, though single readings can be large or run the other way; the % refers to the polarisation; further: potency means the concentration at half of the fitted maximal effect; % of control where 0% means no effect
PKM2 act: qHTS Assay for Activators of Human Muscle isoform 2 Pyruvate Kinase; Pyruvate kinase PKM (Homo sapiens), P14618; purified PKM2, Kinase-Glo ATP luminescence, activation; response scale: 0% is enzyme alone, no compound; Potency, µM (titrated, usually from 57.5 µM), inactives show at the highest dose activation, hits mostly activators; actives 0.34% (n = 260,000); AID 1631, 2009; further: potency means the concentration at half of the fitted maximal effect; on the % scale 0 is the no-effect control and ±100 the full control effect; nearly all actives have a fitted effect of over 55% in size
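hPK-M2, >95% pure; 0.1 mM ADP / 0.5 mM PEP final; imidazole pH7.2 buffer w/ 7 mM MgCl2, 50 mM KCl; 1 h RT; Kinase-Glo lum. Intermediate enzyme activity for dual inhibitor/activator qHTS.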
MLL CXXC Fl: qHTS Fluorescence Polarization (FP) Assay for Inhibitors of MLL CXXC domain - DNA interaction: Fluorescein FP. shares compounds with MLL CXXC-DNA inh. MLL CXXC-DNA binding, fluorescein FP. Potency, µM (series often up to 345 µM), for inactives: at the highest dose activity change, negative = inhibition, hits mostly inhibitors. actives 70% (n = 200). AID 624160, 2012; further: potency means the concentration at half of the fitted maximal effect; nearly all actives have a fitted effect of over 80% in size
MLL CXXC TxRed: qHTS Fluorescence Polarization (FP) Assay for Inhibitors of MLL CXXC domain - DNA interaction: Texas Red FP | shares compounds with MLL CXXC-DNA inh | MLL CXXC-DNA binding, Texas Red fluorescence polarization | Potency, µM (titrated, usually from 345 µM), without a hit: at the highest dose activity change, negative = inhibition, hits mostly inhibitors | actives 40% (n = 200) | AID 624161, 2012; further: potency means the concentration at half of the fitted maximal effect; on the % scale 0 is the no-effect control and ±100 the full control effect; nearly all actives have a fitted effect of over 75% in size
MLL CXXC TRF: qHTS Fluorescence Polarization (FP) Assay for Inhibitors of MLL CXXC domain - DNA interaction: HTRF Assay. shares compounds with MLL CXXC-DNA inh. MLL CXXC-DNA binding, HTRF, biochemical. Potency, µM (titrated, usually from 172 µM), inactives show top-dose activity change, negative = inhibition, usual class: inhibitors. actives 30% (n = 210). AID 624162, 2012; further: on the % scale 0 is the no-effect control and ±100 the full control effect; nearly all actives have a fitted effect of over 80% in size
Starred values were filed as active, the others as inactive; ? = inconclusive; . = no result given; [ ] = another dose, or the depositor's remark. Unless noted, the call rests on the fitted dose curve; in most records, active means well fitted curve in the direction sought with a large enough effect; inconclusive means small, poorly fitted or top-dose-only effect, or another doubt; inactive means no such curve, though single readings can be large; an effect the other way counts as inactive or inconclusive.

SMILES	Menin-MLL FL inh	MLL CXXC-DNA inh	Menin-MLL TR inh	PKM2 act	MLL CXXC Fl	MLL CXXC TxRed	MLL CXXC TRF
CCOc1cc(C=C2C(=O)NC(=O)NC2=O)cc([N+](=O)[O-])c1O	-6.5	31.6µM*	?	4.3%	20µM*	89.5µM*	19.3µM*
CC1=NN(c2ccccc2)C(=O)/C1=C/c1c(O)[nH]c(=O)[nH]c1=O	-1.3	1.4%	21.3%	0.8%	.	.	.
O=c1[nH]c(O)c(/C=C2\C=NN=C2c2ccccc2)c(=O)[nH]1	5.7	?	3.4%	8.8%	4.7%	126µM*	48.5µM*
COc1ccc(OCCOc2cccc(C=C3C(=O)NC(=O)NC3=O)c2)cc1	-1.0	?	49.4%	6.7%	44.8µM*	?	38.5µM*
CN(CCOc1ccc(C=C2C(=O)NC(=O)NC2=O)cc1)c1ccccn1	-0.1	-3.3%	7.3%	?	.	.	.
Cc1cc(/C=C2\C(=O)NC(=O)N(c3ccc(F)cc3)C2=O)c(C)n1-c1cccc(C(=O)O)c1	8.2	-18.6%	9.8%	9.1%	.	.	.
CN(C)c1ccc(C=C2C(=O)NC(=O)NC2=O)cc1[N+](=O)[O-]	-0.5	-7.7%	13.9%	27.0%	.	.	.
Cc1cc(/C=C2\C(=O)NC(=O)N(c3ccccc3)C2=O)c(C)n1-c1ccc(C(=O)O)c(Cl)c1	15.1	?	22.9%	10.6%	7.1%	113µM*	-2.2%
COc1cc(C=C2C(=O)NC(=O)NC2=O)ccc1O	?	?	23.5%	8.8%	56.5µM*	159µM*	122µM*
N[C@@]1(C(=O)O)CC[C@H](C(=O)O)C1	-9.8	.	3.2%[24.8 µM]	.	.	.	.
CON(C)C(=O)Nc1ccc(Br)c(Cl)c1	?	.	-0.5%	.	.	.	.
CC(CO)NC(=O)C1C=C2c3cccc4[nH]cc(c34)CC2N(C)C1 (stereo not given)	?	31.6µM*	-15.0%	.	142µM*	?	24.4%
C[C@@H]1O[C@H](O[C@H]2C[C@@H](O)[C@@]3(CO)[C@H]4[C@@H](O)C[C@]5(C)[C@@H](C6=CC(=O)OC6)CC[C@]5(O)[C@H]4CC[C@]3(O)C2)[C@@H](O)[C@H](O)[C@@H]1O	1.8[24.8 µM]	.	-8.9%[24.8 µM]	.	.	.	.
O=P(O)(O)C(Cl)(Cl)P(=O)(O)O	-4.7	35.5µM*	-2.1%	.	?	?	24.3µM*
CCc1ccccc1NC(=O)NNS(=O)(=O)c1cc(C)ccc1C	0.4	14.1µM*	-1.2%	1.6%	?	-24.2%	0.0%
CCOP(=S)(OCC)O/N=C(\C#N)c1ccccc1Cl	3.3	.	1.8%	.	.	.	.
CC(=O)OC1C[C@@]2(C)C(c3ccoc3)C[C@H]3O[C@@]32[C@@]2(C)C(=O)C(O)=C3C(C)(C)C(=O)C=C[C@]3(C)C12 (stereo not given in full)	-0.9	.	15.8%	.	.	.	.
O=P(O)(O)CCCl	-1.0	.	-6.2%	.	.	.	.
